Measurements published in paper PMC7862700, “An all-to-all approach to the identification of sequence-specific readers for epigenetic DNA modifications on cytosine”.

Legend:
Test in all cases: DAPPL (digital affinity profiling via proximity ligation, sequencing); 10 mM Tris-HCl pH 7.5, 50 mM NaCl, 1 mM DTT, 4% glycerol, room temperature, 30 min; GST-TFs on glutathione beads, 16-mer random dsDNA library, 0.1% formaldehyde crosslink after washing; high values mean tight binding
Conditions in all cases: protein: recombinant; tags: N-terminal GST; dsDNA, one strand shown
ERF = biological target: T1, ERF (Homo sapiens, UniProt P50548 1-548)
T1 sequence: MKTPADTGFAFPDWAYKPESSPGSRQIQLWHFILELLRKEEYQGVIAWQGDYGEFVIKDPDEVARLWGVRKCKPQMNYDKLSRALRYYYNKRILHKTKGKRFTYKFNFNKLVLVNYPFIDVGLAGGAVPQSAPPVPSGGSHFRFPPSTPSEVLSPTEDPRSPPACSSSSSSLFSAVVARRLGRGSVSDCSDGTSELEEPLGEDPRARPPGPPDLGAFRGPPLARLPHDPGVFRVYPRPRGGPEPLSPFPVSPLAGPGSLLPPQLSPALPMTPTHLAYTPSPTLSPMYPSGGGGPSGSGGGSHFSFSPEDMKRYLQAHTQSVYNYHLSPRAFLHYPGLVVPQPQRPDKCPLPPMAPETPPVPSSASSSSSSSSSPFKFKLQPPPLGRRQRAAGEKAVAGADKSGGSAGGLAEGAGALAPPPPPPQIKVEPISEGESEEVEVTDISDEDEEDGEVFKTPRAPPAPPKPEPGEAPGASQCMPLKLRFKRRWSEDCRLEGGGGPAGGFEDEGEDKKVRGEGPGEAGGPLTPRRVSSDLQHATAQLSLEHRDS
Procedure, shortened: (§1)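 Pools of DNA-barcoded human transcription factors, expressed in yeast as GST fusions on glutathione beads and combined with a tag-only sample, were incubated with 200 nmole of a 16-mer random double-stranded DNA library. Incubation took 30 min at room temperature in Tris/NaCl/DTT/glycerol buffer and was followed by washing, 0.1% formaldehyde crosslinking, proximity ligation (BsaI/T4 ligase, 1 h, 37 °C), PCR amplification and sequencing on an Illumina NextSeq500. Binding signal is the ratio of a hexamer's read frequency for a factor to its frequency for the tag-only sample.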

ETV3L = biological target: T2, ETV3L (Homo sapiens, UniProt Q6ZN32 1-361)
T2 sequence: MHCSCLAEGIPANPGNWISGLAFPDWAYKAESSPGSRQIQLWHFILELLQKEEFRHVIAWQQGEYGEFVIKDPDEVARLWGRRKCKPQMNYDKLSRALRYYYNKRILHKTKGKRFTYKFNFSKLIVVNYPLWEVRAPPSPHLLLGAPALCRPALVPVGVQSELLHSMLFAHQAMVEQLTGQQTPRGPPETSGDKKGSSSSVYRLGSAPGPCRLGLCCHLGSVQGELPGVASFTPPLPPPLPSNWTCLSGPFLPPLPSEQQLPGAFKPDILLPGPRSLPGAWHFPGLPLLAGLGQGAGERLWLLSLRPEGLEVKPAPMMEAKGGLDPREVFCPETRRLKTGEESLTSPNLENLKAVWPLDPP
Procedure, shortened: as §1

ETS2 = biological target: T3, ETS2 (Homo sapiens, UniProt P15036 1-469)
T3 sequence: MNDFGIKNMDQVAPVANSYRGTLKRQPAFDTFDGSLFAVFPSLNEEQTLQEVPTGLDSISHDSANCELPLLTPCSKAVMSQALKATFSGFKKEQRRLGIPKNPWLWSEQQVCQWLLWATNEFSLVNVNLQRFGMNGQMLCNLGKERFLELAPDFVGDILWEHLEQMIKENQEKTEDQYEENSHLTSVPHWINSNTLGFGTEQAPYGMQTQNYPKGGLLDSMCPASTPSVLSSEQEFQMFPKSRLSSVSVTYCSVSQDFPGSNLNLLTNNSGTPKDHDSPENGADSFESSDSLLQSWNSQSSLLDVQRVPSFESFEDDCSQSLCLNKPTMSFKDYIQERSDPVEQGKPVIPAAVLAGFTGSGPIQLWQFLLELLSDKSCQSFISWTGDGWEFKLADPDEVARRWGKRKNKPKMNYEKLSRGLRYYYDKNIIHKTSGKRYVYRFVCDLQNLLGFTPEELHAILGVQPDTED
Procedure, shortened: as §1

SPDEF = biological target: T4, SPDEF (Homo sapiens, UniProt O95238 1-335)
T4 sequence: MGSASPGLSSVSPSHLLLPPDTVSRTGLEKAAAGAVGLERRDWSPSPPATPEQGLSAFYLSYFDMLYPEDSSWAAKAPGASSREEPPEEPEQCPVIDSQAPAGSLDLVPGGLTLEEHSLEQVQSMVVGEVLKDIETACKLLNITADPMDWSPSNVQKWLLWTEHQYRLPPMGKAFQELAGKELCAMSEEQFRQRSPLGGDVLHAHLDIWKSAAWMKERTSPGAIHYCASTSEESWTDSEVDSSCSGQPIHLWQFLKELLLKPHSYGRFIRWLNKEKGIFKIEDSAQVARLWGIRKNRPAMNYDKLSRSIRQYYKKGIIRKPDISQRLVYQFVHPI
Procedure, shortened: as §1

ETV7 = biological target: T5, ETV7 (Homo sapiens, UniProt Q9Y603 1-341)
T5 sequence: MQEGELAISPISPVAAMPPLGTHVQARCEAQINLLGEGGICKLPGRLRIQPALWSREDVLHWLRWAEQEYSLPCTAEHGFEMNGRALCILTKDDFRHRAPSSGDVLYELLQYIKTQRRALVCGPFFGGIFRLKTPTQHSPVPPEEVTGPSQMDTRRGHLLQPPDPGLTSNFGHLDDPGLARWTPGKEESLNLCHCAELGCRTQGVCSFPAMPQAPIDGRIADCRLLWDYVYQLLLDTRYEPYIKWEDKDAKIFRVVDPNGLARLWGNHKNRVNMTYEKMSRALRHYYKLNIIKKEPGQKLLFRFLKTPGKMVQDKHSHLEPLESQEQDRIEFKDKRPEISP
Procedure, shortened: as §1

ELF5 = biological target: T6, ELF5 (Homo sapiens, UniProt Q9UKW6-2 1-255)
T6 sequence: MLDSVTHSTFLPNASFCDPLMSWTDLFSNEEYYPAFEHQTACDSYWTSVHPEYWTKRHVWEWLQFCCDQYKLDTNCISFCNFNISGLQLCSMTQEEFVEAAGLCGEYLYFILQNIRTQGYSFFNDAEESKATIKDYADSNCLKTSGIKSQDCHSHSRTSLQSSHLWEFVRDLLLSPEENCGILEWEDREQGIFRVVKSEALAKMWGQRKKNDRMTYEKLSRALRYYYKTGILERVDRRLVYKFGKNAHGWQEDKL
Procedure, shortened: as §1

ETV3 = biological target: T7, ETV3 (Homo sapiens, UniProt P41162-2 1-143)
T7 sequence: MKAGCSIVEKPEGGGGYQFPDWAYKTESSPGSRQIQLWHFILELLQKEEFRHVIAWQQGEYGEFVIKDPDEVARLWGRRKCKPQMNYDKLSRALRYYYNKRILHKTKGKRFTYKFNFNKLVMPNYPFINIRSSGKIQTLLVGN
Procedure, shortened: as §1

ETV6 = ETV6 (Homo sapiens, UniProt P41212 1-452)
Chain of ETV6 (P41212 whole entry): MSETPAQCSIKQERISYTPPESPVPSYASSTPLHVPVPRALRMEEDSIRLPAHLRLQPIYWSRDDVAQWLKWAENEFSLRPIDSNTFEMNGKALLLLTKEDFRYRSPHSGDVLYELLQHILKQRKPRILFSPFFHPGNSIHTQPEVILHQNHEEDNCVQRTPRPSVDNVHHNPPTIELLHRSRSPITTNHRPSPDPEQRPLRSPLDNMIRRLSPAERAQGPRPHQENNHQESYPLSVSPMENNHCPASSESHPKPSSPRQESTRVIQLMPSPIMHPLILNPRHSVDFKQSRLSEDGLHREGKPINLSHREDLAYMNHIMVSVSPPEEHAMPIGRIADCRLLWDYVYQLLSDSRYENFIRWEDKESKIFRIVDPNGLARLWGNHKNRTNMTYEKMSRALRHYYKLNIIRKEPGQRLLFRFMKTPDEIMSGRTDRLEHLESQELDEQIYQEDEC
Procedure, shortened: as §1

Question: TAATCT was tested. Which binding signal (ERF) did it give?
Answer: 1.39 fold enrichment (6-mer frequency, TF over GST control)

Question: What about the binding signal (ETV3L) of the same sequence?
Answer: 1.32 fold enrichment (6-mer frequency, TF over GST control)

Question: And the binding signal (ETS2)?
Answer: 1.43 fold enrichment (6-mer frequency, TF over GST control)

Question: What about the binding signal (SPDEF) of the same sequence?
Answer: 1.34 fold enrichment (6-mer frequency, TF over GST control)

Question: And the binding signal (ETV7)?
Answer: 1.5 fold enrichment (6-mer frequency, TF over GST control)

Question: What about the binding signal (ELF5) of the same sequence?
Answer: 1.46 fold enrichment (6-mer frequency, TF over GST control)

Question: And the binding signal (ETV3)?
Answer: 1.28 fold enrichment (6-mer frequency, TF over GST control)

Question: And the binding signal (ETV6)?
Answer: 1.37 fold enrichment (6-mer frequency, TF over GST control)

Question: What does the source list for TACCCT?
Answer: binding signal (ERF): 1.28 fold enrichment (6-mer frequency, TF over GST control); binding signal (ETV3L): 1.18 fold enrichment (6-mer frequency, TF over GST control); binding signal (ETS2): 1.29 fold enrichment (6-mer frequency, TF over GST control); binding signal (SPDEF): 1.29 fold enrichment (6-mer frequency, TF over GST control); binding signal (ETV7): 1.27 fold enrichment (6-mer frequency, TF over GST control); binding signal (ELF5): 1.26 fold enrichment (6-mer frequency, TF over GST control); binding signal (ETV3): 1.25 fold enrichment (6-mer frequency, TF over GST control); binding signal (ETV6): 1.16 fold enrichment (6-mer frequency, TF over GST control)

Question: How did the binding signal (ERF) turn out when TTGGTA was run?
Answer: 1.21 fold enrichment (6-mer frequency, TF over GST control)

Question: And the binding signal (ETV3L)?
Answer: 1.32 fold enrichment (6-mer frequency, TF over GST control)

Question: And the binding signal (ETS2)?
Answer: 1.23 fold enrichment (6-mer frequency, TF over GST control)

Question: And the binding signal (SPDEF)?
Answer: 1.23 fold enrichment (6-mer frequency, TF over GST control)

Question: What about the binding signal (ETV7) of the same sequence?
Answer: 1.23 fold enrichment (6-mer frequency, TF over GST control)

Question: And the binding signal (ELF5)?
Answer: 1.17 fold enrichment (6-mer frequency, TF over GST control)

Question: What about the binding signal (ETV3) of the same sequence?
Answer: 1.18 fold enrichment (6-mer frequency, TF over GST control)

Question: What about the binding signal (ETV6) of the same sequence?
Answer: 1.19 fold enrichment (6-mer frequency, TF over GST control)

Question: With CCGTTC as the sequence, how does the binding signal (ERF) read?
Answer: 1.61 fold enrichment (6-mer frequency, TF over GST control)

Question: And the binding signal (ETV3L)?
Answer: 1.44 fold enrichment (6-mer frequency, TF over GST control)

Question: What about the binding signal (ETS2) of the same sequence?
Answer: 1.36 fold enrichment (6-mer frequency, TF over GST control)

Question: What about the binding signal (SPDEF) of the same sequence?
Answer: 1.41 fold enrichment (6-mer frequency, TF over GST control)

Question: And the binding signal (ETV7)?
Answer: 1.32 fold enrichment (6-mer frequency, TF over GST control)

Question: What about the binding signal (ELF5) of the same sequence?
Answer: 1.56 fold enrichment (6-mer frequency, TF over GST control)

Question: What about the binding signal (ETV3) of the same sequence?
Answer: 1.38 fold enrichment (6-mer frequency, TF over GST control)

Question: And the binding signal (ETV6)?
Answer: 1.37 fold enrichment (6-mer frequency, TF over GST control)

Question: CCTCCA was tested. Which binding signal (ERF) did it give?
Answer: 1.34 fold enrichment (6-mer frequency, TF over GST control)

Question: What about the binding signal (ETV3L) of the same sequence?
Answer: 1.24 fold enrichment (6-mer frequency, TF over GST control)

Question: What about the binding signal (ETS2) of the same sequence?
Answer: 1.31 fold enrichment (6-mer frequency, TF over GST control)

Question: What about the binding signal (SPDEF) of the same sequence?
Answer: 1.34 fold enrichment (6-mer frequency, TF over GST control)

Question: What about the binding signal (ETV7) of the same sequence?
Answer: 1.36 fold enrichment (6-mer frequency, TF over GST control)

Question: And the binding signal (ELF5)?
Answer: 1.42 fold enrichment (6-mer frequency, TF over GST control)

Question: What about the binding signal (ETV3) of the same sequence?
Answer: 1.24 fold enrichment (6-mer frequency, TF over GST control)

Question: What about the binding signal (ETV6) of the same sequence?
Answer: 1.29 fold enrichment (6-mer frequency, TF over GST control)

Question: How did the binding signal (ERF) turn out when GCTAAT was run?
Answer: 1.23 fold enrichment (6-mer frequency, TF over GST control)

Question: And the binding signal (ETV3L)?
Answer: 1.13 fold enrichment (6-mer frequency, TF over GST control)

Question: And the binding signal (ETS2)?
Answer: 1.24 fold enrichment (6-mer frequency, TF over GST control)

Question: What about the binding signal (SPDEF) of the same sequence?
Answer: 1.03 fold enrichment (6-mer frequency, TF over GST control)

Question: And the binding signal (ETV7)?
Answer: 1.23 fold enrichment (6-mer frequency, TF over GST control)

Question: And the binding signal (ELF5)?
Answer: 1.07 fold enrichment (6-mer frequency, TF over GST control)

Question: What about the binding signal (ETV3) of the same sequence?
Answer: 1.2 fold enrichment (6-mer frequency, TF over GST control)

Question: What about the binding signal (ETV6) of the same sequence?
Answer: 1.17 fold enrichment (6-mer frequency, TF over GST control)

Question: What does the source list for ATATCT?
Answer: binding signal (ERF): 1.23 fold enrichment (6-mer frequency, TF over GST control); binding signal (ETV3L): 1.21 fold enrichment (6-mer frequency, TF over GST control); binding signal (ETS2): 1.17 fold enrichment (6-mer frequency, TF over GST control); binding signal (SPDEF): 1.22 fold enrichment (6-mer frequency, TF over GST control); binding signal (ETV7): 1.2 fold enrichment (6-mer frequency, TF over GST control); binding signal (ELF5): 1.18 fold enrichment (6-mer frequency, TF over GST control); binding signal (ETV3): 1.19 fold enrichment (6-mer frequency, TF over GST control); binding signal (ETV6): 1.14 fold enrichment (6-mer frequency, TF over GST control)
